Data on eight compounds can be found in PubChem BioAssay (Tox21).

Values without a mark were called inactive. Inconclusive results are not listed. The source made the active and inactive calls. Unless noted, calls follow the shape of the dose curve; as a rule, active = well fitted curve in the direction sought with a large enough effect in the repeat runs; inconclusive = weak or mixed curves; inactive = no such curve, though single readings can be large; an effect the other way counts as inactive or inconclusive.

A short description of test [1]: A CellTox Green Cytotoxicity Assay to monitor cytotoxicity in HepG2 cells - 24 hour (AID 1224878). Also: nearly all actives have a fitted effect of over 45% in size. Also: potency is read from the fitted curve at half-maximal effect. The procedure, abridged:
(§1)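 Cytotoxicity was tracked as dead-cell DNA fluorescence in HepG2 cells treated with test compounds at 37 C; each time-point value comes from one kinetic series spanning 0, 8, 16, 24, 32 and 40 h.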

Test [2] is described as follows: qHTS RealTime-Glo MT Cell Viability Assay in HEK293 cells - 0 hour (AID 1224880). Also: top concentration of the series differs between compounds; nearly all actives have a fitted effect of over 45% in size. The procedure, abridged: (§2)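 Kinetic, non-lysing viability readout. Seed HEK293 (600/well) with reagent, incubate 5 h at 37 C/5% CO2, pin 23 nL compound in DMSO, incubate at 37 C, read luminescence at 0, 8, 16, 24, 32, 40 h.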
A short description of test [3]: A CellTox Green Cytotoxicity Assay to monitor cytotoxicity in HEK293 cells - 32 hour (AID 1224881). Also: nearly all actives have a fitted effect of over 40% in size. Also: potency is read from the fitted curve at half-maximal effect. The procedure, abridged:
(§3)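 Real-time, in one plate: 600 HEK293 cells/well with dead-cell DNA dye, pinned compound after 5 h, 37 C incubation over 40 h; viable cells give no appreciable fluorescence.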

Test [4] can be described thus: A CellTox Green Cytotoxicity Assay to monitor cytotoxicity in HepG2 cells - 0 hour (AID 1224882). Also: nearly all actives have a fitted effect of over 35% in size. The procedure, abridged: as §1
Test [5] can be described thus: A CellTox Green Cytotoxicity Assay to monitor cytotoxicity in HepG2 cells - 32 hour (AID 1224883). Also: nearly all actives have a fitted effect of over 50% in size. Also: potency is read from the fitted curve at half-maximal effect. A digest of the protocol: as §1
A short description of test [6]: A CellTox Green Cytotoxicity Assay to monitor cytotoxicity in HEK293 cells - 8 hour (AID 1224884). Also: nearly all actives have a fitted effect of over 35% in size. A digest of the protocol:
as §3

Test [7] can be described thus: qHTS RealTime-Glo MT Cell Viability Assay in HepG2 cells - 16 hour (AID 1224885). Also: nearly all actives have a fitted effect of over 50% in size. The procedure, abridged: (§4)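 qHTS, HepG2, 600 cells/well, RealTime-Glo (NanoLuc + prosubstrate) added with cells; 5 h preincubation; DMSO compound addition; 37 C; luminescence at 0/8/16/24/32/40 h.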
A short description of test [8]: qHTS RealTime-Glo MT Cell Viability Assay in HEK293 cells - 24 hour (AID 1224886). Also: top concentration of the series differs between compounds; nearly all actives have a fitted effect of over 50% in size. A digest of the protocol: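 Assay medium contained NanoLuc luciferase plus cell-permeant prosubstrate, added with HEK293 cells at 600 cells/well. After 5 h at 37 C/5% CO2 compounds were added; plates stayed at 37 C for 40 h with serial luminescence reads.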
Test [9] can be described thus: qHTS RealTime-Glo MT Cell Viability Assay in HEK293 cells - 8 hour (AID 1224887). Also: top concentration of the series differs between compounds; nearly all actives have a fitted effect of over 50% in size. A digest of the protocol: as §2
Test [10] in a line: A CellTox Green Cytotoxicity Assay to monitor cytotoxicity in HEK293 cells - 16 hour (AID 1224888). Also: nearly all actives have a fitted effect of over 35% in size. The procedure, abridged: as §3
Test [11] can be described thus: qHTS RealTime-Glo MT Cell Viability Assay in HepG2 cells - 0 hour (AID 1224889). Also: nearly all actives have a fitted effect of over 50% in size. A digest of the protocol:
as §4

Test [12] is described as follows: A CellTox Green Cytotoxicity Assay to monitor cytotoxicity in HepG2 cells - 8 hour (AID 1224890). Also: nearly all actives have a fitted effect of over 45% in size. Also: potency is read from the fitted curve at half-maximal effect. The procedure, abridged:
as §1

Test [13] in a line: qHTS assay to identify small molecule antagonists of the estrogen receptor alpha (ER-alpha) signaling pathway using the BG1 cell line in the presence of 0.1 nM 17-beta-estradiol - cell viability counter screen (AID 1259241). Also: nearly all actives have a fitted effect of over 40% in size. A digest of the protocol: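 Following 5 days in phenol red-free medium with charcoal-stripped serum, VM7Luc4E2 cells received test compounds alongside 0.1 nM 17beta-estradiol (final) at 37C for 22 hr. Live cells were then quantified via protease-substrate fluorescence.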

A short description of test [14]: qHTS assay to identify small molecule antagonists of the androgen receptor (AR) signaling pathway using the MDA cell line in the presence of 0.5 nM R1881 - cell viability counter screen (AID 1259242). Also: nearly all actives have a fitted effect of over 45% in size. The procedure, abridged: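 Cells seeded at 3,000/well and allowed 5 hr at 37C, 0% CO2 before compound transfer and R1881 (0.5 nM final) addition; 16 hr later, live-cell protease fluorescence indicated cytotoxicity.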

Test [15] addresses Estrogen receptor (Homo sapiens) (UniProt P03372). Kind of test: qHTS assay to identify small molecule antagonists of the estrogen receptor alpha (ER-alpha) signaling pathway using the BG1 cell line in the presence of 0.1 nM 17-beta-estradiol (AID 1259244). Also: nearly all actives have a fitted effect of over 50% in size. A digest of the protocol: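 Luciferase signal from VM7Luc4E2 ERE-reporter cells, co-dosed with test compound and 0.1 nM final 17beta-estradiol for 22 h, read with ONE-Glo.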

A short description of test [16]: qHTS assay to identify small molecule HDAC inhibitors (AID 1259364). The procedure, abridged:
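HCT-116 wt cells, 1,500/well, overnight attach. Compounds (DMSO) 2 h, 37 °C. HDAC-Glo I/II, 30 min RT. Luminescence.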

Test [17] can be described thus: A CellTox Green Cytotoxicity Assay to monitor cytotoxicity in HepG2 cells - 40 hour (AID 1224879). Also: nearly all actives have a fitted effect of over 40% in size. Also: potency is read from the fitted curve at half-maximal effect. The procedure, abridged:
as §1

Test [18] is described as follows: qHTS assay to identify small molecule HDAC inhibitors - cell viability counter screen (AID 1259365). The procedure, abridged:
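HCT-116 wild-type, overnight attachment; 2hr drug exposure, 37C; CellTiter-Glo luminescent ATP readout after 30min RT.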

Test [19] in a line: qHTS assay to identify small molecule phospholipidosis (PLD) inducers (AID 1259344; active = well fitted curve in the direction sought with a large enough effect; an effect the other way counts as inactive or inconclusive). A digest of the protocol:
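Cells (HepG2, 900 per well) attach for 4 h, receive LipidTOX Red and compound together, incubate 24 h at 37 C, are fixed 30 min with paraformaldehyde/Hoechst, then imaged at one site per well.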

For test [20], the target named is Androgen receptor (Homo sapiens) (UniProt P10275). As to the kind of experiment: qHTS assay to identify small molecule antagonists of the androgen receptor (AR) signaling pathway using the MDA cell line in the presence of 0.5 nM R1881 (AID 1259243). Also: nearly all actives have a fitted effect of over 50% in size. A digest of the protocol: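 Luminescence from an AR/GR-responsive MMTV-luciferase construct in MDA-kb2 breast carcinoma cells, read 30 min after ONE-Glo, following 16 hr co-treatment with compounds and 0.5 nM R1881.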
Androgen receptor (Homo sapiens), sequence (P10275 whole entry, looked up): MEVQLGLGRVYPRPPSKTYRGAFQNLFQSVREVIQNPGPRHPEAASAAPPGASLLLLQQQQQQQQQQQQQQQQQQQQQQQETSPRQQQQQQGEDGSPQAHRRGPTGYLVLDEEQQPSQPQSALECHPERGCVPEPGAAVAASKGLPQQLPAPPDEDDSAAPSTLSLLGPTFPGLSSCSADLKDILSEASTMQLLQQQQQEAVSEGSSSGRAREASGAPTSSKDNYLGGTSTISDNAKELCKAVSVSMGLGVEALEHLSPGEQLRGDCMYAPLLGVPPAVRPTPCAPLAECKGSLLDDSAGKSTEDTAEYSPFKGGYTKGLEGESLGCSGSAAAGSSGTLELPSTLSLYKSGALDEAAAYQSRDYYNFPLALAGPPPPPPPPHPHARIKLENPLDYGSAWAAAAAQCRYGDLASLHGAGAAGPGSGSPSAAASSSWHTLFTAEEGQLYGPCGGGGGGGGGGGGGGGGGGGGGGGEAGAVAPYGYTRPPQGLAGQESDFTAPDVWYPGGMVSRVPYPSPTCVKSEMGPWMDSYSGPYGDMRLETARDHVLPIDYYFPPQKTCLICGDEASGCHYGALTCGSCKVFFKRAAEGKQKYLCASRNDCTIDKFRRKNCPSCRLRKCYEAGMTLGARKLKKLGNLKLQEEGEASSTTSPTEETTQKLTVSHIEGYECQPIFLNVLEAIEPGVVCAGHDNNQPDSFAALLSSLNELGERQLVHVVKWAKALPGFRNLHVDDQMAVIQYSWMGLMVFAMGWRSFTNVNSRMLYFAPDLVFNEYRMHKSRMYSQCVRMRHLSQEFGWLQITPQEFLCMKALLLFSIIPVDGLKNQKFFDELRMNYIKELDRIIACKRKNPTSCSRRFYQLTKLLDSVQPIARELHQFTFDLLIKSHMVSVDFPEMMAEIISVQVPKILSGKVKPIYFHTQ

Estrogen receptor (Homo sapiens), sequence (P03372 whole entry, looked up): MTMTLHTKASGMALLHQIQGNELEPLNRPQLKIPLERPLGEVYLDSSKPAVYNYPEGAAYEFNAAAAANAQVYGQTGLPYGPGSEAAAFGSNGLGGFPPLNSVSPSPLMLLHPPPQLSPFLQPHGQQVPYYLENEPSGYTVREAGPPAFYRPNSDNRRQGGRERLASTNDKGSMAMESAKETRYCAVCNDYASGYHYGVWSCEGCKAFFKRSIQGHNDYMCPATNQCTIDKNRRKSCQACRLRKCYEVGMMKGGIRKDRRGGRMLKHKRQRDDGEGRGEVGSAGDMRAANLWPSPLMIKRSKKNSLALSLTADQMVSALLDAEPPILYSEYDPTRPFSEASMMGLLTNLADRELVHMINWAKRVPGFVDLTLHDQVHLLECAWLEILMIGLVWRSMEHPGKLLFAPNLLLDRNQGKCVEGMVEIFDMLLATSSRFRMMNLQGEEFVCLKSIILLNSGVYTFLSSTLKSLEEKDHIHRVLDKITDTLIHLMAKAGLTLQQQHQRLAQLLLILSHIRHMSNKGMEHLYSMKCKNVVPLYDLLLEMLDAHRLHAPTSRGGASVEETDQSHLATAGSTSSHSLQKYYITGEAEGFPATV

For `CC(C)(C)OC(=O)c1ccccc1C(=O)O`, the Potency result in test [1], in [2], in [3], in [4], in test [5] and in test [6] was “inactive” throughout. For the same compound, the Potency entry in [10], in [11], in [12] and in test [16] was “inactive” each time. The call in test [7], in test [8], in [9], in test [13], in test [14] and in [15] was inactive.
`CC(=O)c1c(C)cc(C(C)(C)C)cc1C`: the Potency is 34.7 µM (active) in test [1]; 38.9 µM (active) in test [17]; 24.5 µM (active) in [3]; 38.9 µM (active) in [5]; 43.6 µM (active) in test [12]. Further, the Potency result in test [4], in [6], in test [10] and in test [11] was “inactive” each time. The outcome in test [7], in [13], in test [14] and in [18] was inactive.
As for `COC(=O)/C=C(\C)CCC=C(C)C`, the Potency entry in test [1], in test [17], in test [3], in test [4], in [5] and in test [6] was “inactive” throughout. Further, the Potency entry in [10], in test [11], in test [12] and in [16] was “inactive” each time. Moreover, the compound was classed as inactive in test [7], in [9], in test [13], in test [14], in [15] and in [18].
As to `Cc1cc2c(cc1CC(=O)c1sccc1S(=O)(=O)Nc1onc(C)c1Cl)OCO2`, the Potency result in test [1], in [17], in test [3], in test [4], in test [5] and in test [6] was “inactive” in each case. For the same compound, the Potency result in [10], in [12] and in [16] was “inactive” in each case. The call in [7], in test [8], in test [9], in [13], in test [14] and in [15] was inactive. Further, in test [18], the compound was classed as inactive.
Take `O=C1CC2(CCCC2)CC(=O)N1CCNCC1COc2ccccc2O1` (configuration not stated): the Potency result in test [1], in test [17], in test [3], in test [4], in test [5] and in test [6] was “inactive” throughout. The Potency entry in test [10], in [11], in [12], in test [19] and in test [16] was “inactive” each time. The result in test [7], in [9], in [13], in test [14] and in test [18] was inactive.
As for `NNC(=O)OCc1ccccc1`, the Potency entry in test [1], in [17], in test [3], in test [4], in [5] and in test [6] was “inactive” throughout. In addition, the Potency entry in [10], in test [11], in test [12], in [20] and in test [16] was “inactive” throughout. Also, the compound was classed as inactive in [8], in [9], in test [13], in [14], in test [15] and in test [18].
As to `C=CC(=O)CC`, the Potency entry in test [1], in test [2], in test [3], in [4], in test [5] and in test [6] was “inactive” in each case. Moreover, the Potency entry in [10], in test [11], in test [12] and in [16] was “inactive” throughout. Besides, the compound was called inactive in [7], in test [8], in test [9], in [13], in test [14] and in [18].
As to `CCCCC(CC)CCC(CC(C)C)OS(=O)(=O)O` (configuration not stated), the Potency entry in test [1], in test [2], in test [3], in test [4], in test [5] and in test [6] was “inactive” throughout. Also, the Potency result in test [10], in [11], in [19] and in [16] was “inactive” each time. In addition, the outcome in [7], in test [8], in test [9], in [13], in test [14] and in test [15] was inactive. The compound was classed as inactive in test [18].
